For 5 molecules, AC50 and outcome results are on record in PubChem BioAssay (EPA / NIEHS).

The AC50 is the concentration giving half of the maximal activity seen.

Calls of active or inactive are those of the source. The calls were made as follows: active = hit-call score of the fitted dose curve at least 0.9, where 1 is the maximum; inactive = score below 0.9.

Read-out in test [1]: Transforming growth factor beta 1 (TGFb1), TGFB1 (gene 7040)
In words: BSK_KF3CT_TGFb1: BioMAP Diversity Plus: KF3CT Assay for Transforming growth factor beta 1 (TGFb1) Biomarker Activity (AID 2283072). Conditions: primary human keratinocytes with fibroblasts; actives raise or lower the signal. An outline of the steps:
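KF3CT co-culture (keratinocytes + fibroblasts), 24 h exposure → TGF-b1 ELISA → bidirectional fit, DMSO = baseline. Parallel SRB total-protein staining (0.1% SRB, 10% TCA fixation, 560 nm) for cytotoxicity.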

Read-out in test [2]: C-C motif chemokine 2 (Homo sapiens) (UniProt P13500)
Put plainly: BSK_KF3CT_MCP1: BioMAP Diversity Plus: KF3CT Assay for Monocyte Chemoattractant Protein 1 (MCP1/CCL2) Biomarker Activity (AID 2283073). Conditions: primary human keratinocytes with fibroblasts; actives raise or lower the signal. The method, boiled down: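 KF3CT skin co-culture (keratinocytes/foreskin fibroblasts), 24 h post-dose; MCP-1 by ELISA; gain/loss of signal fit bidirectionally vs DMSO baseline.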

Read-out in test [3]: Matrix Metallopeptidase 9 (MMP9), MMP9 (gene 4318)
In words: BSK_KF3CT_MMP9: BioMAP Diversity Plus: KF3CT Assay for Matrix Metallopeptidase 9 (MMP9) Biomarker Activity (AID 2283074).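 As to AC50: MMP9 protein level quantified by ELISA in the co-culture.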 Conditions: primary human keratinocytes with fibroblasts; actives raise or lower the signal. The method, boiled down: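 MMP-9 quantified by ELISA after 24 h chemical treatment of primary human skin keratinocyte/fibroblast co-cultures; gain or loss fitted against DMSO, with parallel SRB staining (0.1% SRB, 560 nm) for overt cytotoxicity.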

Read-out in test [4]: urokinase plasminogen activator (uPA), PLAU (gene 5328)
Put plainly: BSK_KF3CT_uPA: BioMAP Diversity Plus: KF3CT Assay for urokinase plasminogen activator (uPA) Biomarker Activity (AID 2283075). Conditions: primary human keratinocytes with fibroblasts; actives raise or lower the signal. An outline of the steps:
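ELISA read-out of uPA 24 h after dosing human skin keratinocytes co-cultured with foreskin fibroblasts. Signal change fitted both ways relative to DMSO; sulforhodamine B on parallel cultures marks overt cytotoxicity.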

Read-out in test [5]: CD40, CD40 (gene 958)
In words: BSK_LPS_CD40: BioMAP Diversity Plus: LPS Assay for CD40 Biomarker Activity (AID 2283076). Conditions: primary human HUVEC with PBMC; actives raise or lower the signal. The method, boiled down: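 ELISA readout of CD40 in HUVEC/PBMC co-culture (BSK_LPS system), 24 h post-dosing; bidirectional curve fit, DMSO baseline; parallel SRB total-protein staining for cytotoxicity.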

Read-out in test [6]: Interleukin-8 (IL8), CXCL8 (gene 3576)
In words: BSK_LPS_IL8: BioMAP Diversity Plus: LPS Assay for Interleukin-8 (IL8) Biomarker Activity (AID 2283078). Conditions: primary human HUVEC with PBMC; actives raise or lower the signal. The method, boiled down:
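HUVEC + PBMC co-culture, LPS-activated; test chemicals dosed, IL-8 read by ELISA at 24 h. Bidirectional curve fit vs DMSO baseline (gain or loss of signal).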

The nature of test [7]: BSK_LPS_SRB: Viability Assessment in the BioMAP Diversity Plus: LPS Assay (AID 2283079).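 Also: total protein by sulforhodamine B absorbance as a cytotoxicity measure; measured one day after compound addition; fitted in both directions against DMSO so loss or gain of signal counts.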 Conditions: primary human HUVEC with PBMC. An outline of the steps: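 HUVEC + PBMC co-culture, LPS-stimulated; compound 24 h. 10% TCA fix, 0.1% SRB stain, A560. Bidirectional fit vs DMSO.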
Read-out in test [8]: Interleukin-1 alpha (IL1a), IL1A (gene 3552)
Put plainly: BSK_LPS_IL1a: BioMAP Diversity Plus: LPS Assay for Interleukin-1 alpha (IL1a) Biomarker Activity (AID 2283080). Conditions: primary human HUVEC with PBMC; actives raise or lower the signal. An outline of the steps: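 HUVEC/PBMC co-culture, LPS system; 24 h after dosing; IL-1a by ELISA; gain or loss of signal fitted bidirectionally vs DMSO baseline.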

Read-out in test [9]: Monocyte Chemoattractant Protein-1 (MCP1), CCL2 (gene 6347)
In words: BSK_LPS_MCP1: BioMAP Diversity Plus: LPS Assay for Monocyte Chemoattractant Protein-1 (MCP1) Biomarker Activity (AID 2283081).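 As to AC50: secreted MCP-1 protein quantified by ELISA in culture supernatant.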 Conditions: primary human HUVEC with PBMC; actives raise or lower the signal. The method, boiled down: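 ELISA read-out of MCP-1 after 24 h chemical dosing of a human umbilical vein endothelial cell/peripheral blood mononuclear cell co-culture stimulated with LPS. Gain or loss of signal fitted relative to DMSO controls.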

Test [10] is described as follows: BSK_LPS_PGE2: BioMAP Diversity Plus: LPS Assay for Prostaglandin E2 (PGE2) Biomarker Activity (AID 2283082). Conditions: primary human HUVEC with PBMC; actives raise or lower the signal. The method, boiled down: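 Compounds were added to the LPS co-culture of endothelium and PBMC, and PGE2 was measured by ELISA after 24 h. Responses in either direction were fitted with DMSO as baseline.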

Read-out in test [11]: Tissue Factor, F3 (gene 2152)
Put plainly: BSK_LPS_TissueFactor: BioMAP Diversity Plus: LPS Assay for Tissue Factor Biomarker Activity (AID 2283084). Conditions: primary human HUVEC with PBMC; actives raise or lower the signal. The method, boiled down: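 HUVEC/PBMC co-culture, LPS-activated; CD142 ELISA read 24 h post-dose; bidirectional curve fit vs DMSO negative control.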

Read-out in test [12]: Tumor necrosis factor (Homo sapiens) (UniProt P01375)
In words: BSK_LPS_TNFa: BioMAP Diversity Plus: LPS Assay for Tumour Necrosis Factor alpha (TNFa) Biomarker Activity (AID 2283085).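 As to AC50: TNFa protein level quantified by ELISA in the co-culture.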 Conditions: primary human HUVEC with PBMC; actives raise or lower the signal. The method, boiled down: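 Cells (umbilical vein endothelium plus peripheral blood mononuclear cells) were dosed with chemical, incubated 24 h, then TNFa was quantified by ELISA; values derive from bidirectional fitting with DMSO as baseline.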

Read-out in test [13]: Vascular cell adhesion molecule 1 (VCAM1), VCAM1 (gene 7412)
Put plainly: BSK_LPS_VCAM1: BioMAP Diversity Plus: LPS Assay for Vascular cell adhesion molecule 1 (VCAM1) Biomarker Activity (AID 2283086). Conditions: primary human HUVEC with PBMC; actives raise or lower the signal. The method, boiled down: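 Cells are dosed in an LPS-stimulated endothelial/mononuclear co-culture and, after 24 h, VCAM-1 is quantified by ELISA. Activity in either direction is fitted relative to the DMSO negative control.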

Read-out in a further test: CD38, CD38 (gene 952)
Put plainly: BSK_SAg_CD38: BioMAP Diversity Plus: SAg Assay for CD38 Biomarker Activity (AID 2283087). Conditions: primary human HUVEC with PBMC; actives raise or lower the signal. An outline of the steps:
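CD38 quantified by ELISA (fluorescence) in a superantigen-activated endothelial cell–PBMC co-culture at 24 h post-dose. Activity fitted in both directions relative to DMSO; parallel SRB and Alamar Blue cytotoxicity read-outs.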

Read-out in test [14]: CD40, CD40 (gene 958)
In words: BSK_SAg_CD40: BioMAP Diversity Plus: SAg Assay for CD40 Biomarker Activity (AID 2283088). Conditions: primary human HUVEC with PBMC; actives raise or lower the signal. An outline of the steps: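 HUVEC/PBMC co-culture, 24 h post-dose; CD40 by ELISA, fluorescence intensity; bidirectional fit vs DMSO negative control.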

Read-out in another test: CD69, CD69 (gene 969)
Put plainly: BSK_SAg_CD69: BioMAP Diversity Plus: SAg Assay for CD69 Biomarker Activity (AID 2283089).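 As to AC50: cell surface CD69 protein quantified by ELISA with fluorescence detection.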 Conditions: primary human HUVEC with PBMC; actives raise or lower the signal. An outline of the steps: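 ELISA, fluorescence read-out: CD69 on human umbilical vein endothelial cell + PBMC co-culture, 24 h post-dosing. Gain or loss of signal fitted bidirectionally against DMSO baseline.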

Read-out in test [15]: Monocyte Chemoattractant Protein-1 (MCP1), CCL2 (gene 6347)
Put plainly: BSK_SAg_MCP1: BioMAP Diversity Plus: SAg Assay for Monocyte Chemoattractant Protein-1 (MCP1) Biomarker Activity (AID 2283090). Conditions: primary human HUVEC with PBMC; actives raise or lower the signal. An outline of the steps: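 Values derive from bidirectional fitting of ELISA-measured MCP1 against DMSO controls. Readings were taken 24 h after dosing human vascular endothelial cells co-cultured with peripheral blood mononuclear cells under superantigen stimulation.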

Read-out in test [16]: E-selectin (Homo sapiens) (UniProt P16581)
Put plainly: BSK_SAg_Eselectin: BioMAP Diversity Plus: SAg Assay for Eselectin Biomarker Activity (AID 2283091). Conditions: primary human HUVEC with PBMC; actives raise or lower the signal. The method, boiled down: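 E-selectin ELISA readout at 24 h post-dosing in human umbilical vein endothelial cell/PBMC co-culture; gain or loss of signal fitted relative to DMSO baseline.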

Read-out in test [17]: Macrophage colony-stimulating factor (MCSF), CSF1 (gene 1435)
Put plainly: BSK_LPS_MCSF: BioMAP Diversity Plus: LPS Assay for Macrophage colony-stimulating factor (MCSF) Biomarker Activity (AID 2283083). Conditions: primary human HUVEC with PBMC; actives raise or lower the signal. An outline of the steps:
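HUVEC + PBMC co-culture (human primary), 24 h post-dose; M-CSF by ELISA; gain/loss of signal fitted bidirectionally vs DMSO baseline.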

Chain of E-selectin (Homo sapiens) (P16581 whole entry, looked up): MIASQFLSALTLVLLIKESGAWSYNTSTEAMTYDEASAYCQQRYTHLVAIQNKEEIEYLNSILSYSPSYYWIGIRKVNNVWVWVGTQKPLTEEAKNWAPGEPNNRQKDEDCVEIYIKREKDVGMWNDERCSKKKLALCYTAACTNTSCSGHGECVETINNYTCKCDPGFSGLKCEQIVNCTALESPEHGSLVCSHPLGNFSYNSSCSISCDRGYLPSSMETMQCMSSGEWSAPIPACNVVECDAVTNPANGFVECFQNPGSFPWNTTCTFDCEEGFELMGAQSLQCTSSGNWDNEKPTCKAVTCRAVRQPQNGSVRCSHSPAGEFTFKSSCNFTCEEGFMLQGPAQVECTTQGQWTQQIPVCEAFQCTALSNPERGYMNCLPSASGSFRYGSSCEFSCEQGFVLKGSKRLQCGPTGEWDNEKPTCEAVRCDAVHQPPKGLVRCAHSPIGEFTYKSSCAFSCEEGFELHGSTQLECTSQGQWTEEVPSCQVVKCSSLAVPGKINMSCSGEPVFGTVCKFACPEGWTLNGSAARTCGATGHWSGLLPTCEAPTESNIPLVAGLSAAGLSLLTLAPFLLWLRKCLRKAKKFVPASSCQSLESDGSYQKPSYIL
Chain of Tumor necrosis factor (Homo sapiens) (P01375 whole entry, looked up): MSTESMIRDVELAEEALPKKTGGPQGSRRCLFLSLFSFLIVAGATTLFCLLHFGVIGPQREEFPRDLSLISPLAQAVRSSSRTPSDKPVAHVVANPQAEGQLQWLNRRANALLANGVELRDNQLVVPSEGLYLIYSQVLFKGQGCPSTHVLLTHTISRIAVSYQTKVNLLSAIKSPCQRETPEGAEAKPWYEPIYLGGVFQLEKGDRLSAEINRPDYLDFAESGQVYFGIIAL

For the molecule `O=C(O)Cc1cc(I)c(Oc2cc(I)c(O)c(I)c2)c(I)c1`, the AC50 was 8.34 µM (active) in test [1]; 11 µM (active) in [2]; 8.62 µM (active) in test [3]; 18.8 µM (active) in test [4]; 14.7 µM (active) with CD40, CD40 (gene 958) [5]; 20.5 µM (active) in [6]. Moreover, the AC50 in test [8] is 21.2 µM (active); in [9], 23.9 µM (active); in test [10], 15.1 µM (active); in test [12] it was 17.4 µM (active); in test [13], 13.4 µM (active); in the test with CD38, CD38 (gene 952), 21.3 µM (active). Besides, the AC50 with CD40, CD40 (gene 958) [14] is 18.5 µM (active); with CD69, CD69 (gene 969), 15.3 µM (active); in test [15], 18.9 µM (active); in test [16] it was 16.2 µM (active). For the same molecule, the outcome in test [7] and in [11] was inactive.

As for `CCCCC(CC)COC(=O)CCCCC(=O)OCc1ccccc1` (configuration not stated), the outcome in [1] was “inactive”; in [2] it was “inactive”; in test [3], “inactive”; in [4], “inactive”; with CD40, CD40 (gene 958) [5], “inactive”; in [6], “inactive”. Also, the outcome in test [7], in test [8], in test [9], in [10], in test [17] and in test [11] was inactive. Besides, the outcome in test [12] was “inactive”; with CD38, CD38 (gene 952), “inactive”; with CD40, CD40 (gene 958) [14], “inactive”; with CD69, CD69 (gene 969) it was “inactive”; in test [15] it was “inactive”; in [16] it was “inactive”.

For `CCCCOCCO`, the outcome in test [1] was “inactive”; in test [2] it was “inactive”; in test [3], “inactive”; in [4], “inactive”; in the test with CD40, CD40 (gene 958) [5] it was “inactive”; in test [6] it was “inactive”. The result in test [7], in [8], in [9], in test [10], in test [11] and in test [12] was inactive. Further, the outcome in the test with CD38, CD38 (gene 952) was “inactive”; with CD40, CD40 (gene 958) [14] it was “inactive”; with CD69, CD69 (gene 969), “inactive”; in test [15], “inactive”; in test [16], “inactive”.

For `CC(O)CO` (configuration not stated), the outcome in [1] was “inactive”; in test [2] it was “inactive”; in [3] it was “inactive”; in [4], “inactive”; with CD40, CD40 (gene 958) [5] it was “inactive”; in [6], “inactive”. Moreover, the outcome in test [7], in [8], in [9], in [10], in test [11] and in test [12] was inactive. In addition, the outcome in the test with CD38, CD38 (gene 952) is “inactive”; in the test with CD40, CD40 (gene 958) [14], “inactive”; with CD69, CD69 (gene 969), “inactive”; in test [15], “inactive”; in test [16], “inactive”.

Consider `O=C(O)c1ccccc1C(c1ccc(O)cc1)c1ccc(O)cc1`, for which the outcome in test [1] is “inactive”; in test [2] it was “inactive”; in test [3], “inactive”; in test [4] it was “inactive”; with CD40, CD40 (gene 958) [5] it was “inactive”; in test [6] it was “inactive”. Besides, the outcome in [7], in test [8], in [9], in [10], in test [11] and in [12] was inactive. The outcome is “inactive” with CD38, CD38 (gene 952); “inactive” with CD40, CD40 (gene 958) [14]; “inactive” with CD69, CD69 (gene 969); “inactive” in test [15]; “inactive” in [16].
